In the library only some 5.7% were active in any assay of this set; here they are far more common.
JMJD2A Tudor inh = inhibitors of human JMJD2A Tudor domain | hit rate 4.4% among 390,000 | Potency, µM (titrated, usually from 114 µM), for inactives: top-dose activity change, negative = inhibition, usual class: inhibitors | AlphaScreen JMJD2A-Tudor / H3K4me3 peptide binding | O75164 | AID 504339; also: potency is read from the fitted curve at half-maximal effect; % is scaled to controls: 0 for no effect and ±100 for the full control effect; nearly all actives have a fitted effect of over 50% in size
JMJD2E inh = inhibitors of human JMJD2E histone demethylase. B2RXH2. Potency, µM (highest dose often 57.1 µM), without a hit: at the top dose activity change, negative = inhibition, hits mostly inhibitors. JMJD2E catalytic domain, FDH-coupled NADH fluorescence (FDH is formaldehyde dehydrogenase). hit rate 1.6% among 230,000; active = well fitted inhibition curve with a large enough effect, not every such curve was filed as active; inconclusive = small, poorly fitted or top-dose-only effect, or another doubt; inactive = no such curve, though single readings can be large or run the other way;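 also: potency is read from the fitted curve at half-maximal effect; 0% = wells with enzyme and -100% = buffer wells without enzyme; nearly all actives have a fitted effect of over 50% in size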
PI5P4K alpha inh = blocks human PI5P4K alpha kinase activity; P48426; PI5P4Kalpha enzyme, ADP-Glo luminescence, 60 min; active compounds read low; max response, %; hit rate 1.2% among 330,000; AID 652105; active = max response of -50% or lower; inconclusive = between -30% and -50%; inactive = -30% or higher; also: value at the top dose of about 77 µM; % is scaled to controls: 0 for no effect and ±100 for the full control effect
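Quantitative HTS of the MLSMR library against PI5P4Kalpha with substrate. ATP added last at 5 microM final; room temperature, 60 minutes. Remaining ATP depleted, ADP converted and read as luminescence.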
HP1b chromo inh = inhibitors of HP1-beta chromodomain binding to methylated histone tails; P83916; AlphaScreen HP1-beta / biotin-H3K9me3 peptide binding; Potency, µM (doses to about 114 µM), inactives show at the highest dose activity change, negative = inhibition, hits mostly inhibitors; hit rate 0.56% among 390,000; also: potency is read from the fitted curve at half-maximal effect; nearly all actives have a fitted effect of over 70% in size
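Compound inhibition of the preformed complex between 50 nM HP1-beta and 50 nM biotinylated H3K9me3 peptide was read by AlphaScreen. Buffer was PBS pH 7.4 with 0.01% Tween-20. Incubations ran 30 min at room temperature, with 10 ug/mL donor/acceptor beads.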
L3MBTL1 block = inhibitors of human L3MBTL1; Q9Y468; AlphaScreen L3MBTL1–H3K9me1 peptide binding; Potency, µM (doses to about 57.1 µM), inactives show top-dose activity, negative = inhibition, usual class: inhibitors; hit rate 0.66% among 230,000; AID 485360; also: potency is read from the fitted curve at half-maximal effect; % is scaled to controls: 0 for no effect and ±100 for the full control effect; nearly all actives have a fitted effect of over 60% in size
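L3MBTL1 50 nM + b-AHA-H3(1-15)K9me1 75 nM, 30 min RT; compound added, 30 min RT; streptavidin donor/Ni-chelate acceptor beads 10 ug/mL each final, 30 min RT dark; AlphaScreen read.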
BAZ2B inh = blocks human BAZ2B | Q9UIF8 | AID 504333 | Potency, µM (doses to about 114 µM), without a hit: top-dose activity change, negative = inhibition, most hits filed as inhibitors | hit rate 4.4% among 360,000 | AlphaScreen BAZ2B-H3K14Ac peptide displacement; also: potency is read from the fitted curve at half-maximal effect; % is scaled to controls: 0 for no effect and ±100 for the full control effect; nearly all actives have a fitted effect of over 60% in size
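Protein-peptide AlphaScreen: BAZ2B 50 nM, b-H3K14Ac 50 nM, 1x PBS pH 7.4 + 0.01% Tween-20. Preincubation 30 min RT; cpd 30 min RT (top 110 uM); beads 20 min RT, light-protected.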
Starred values were filed as active, the others as inactive; ? = inconclusive; nt = not tested or not shown; [ ] = remark or other dose. Unless noted, calls follow the shape of the dose curve; as a rule, active = well fitted inhibition curve with a large enough effect; inconclusive = small, poorly fitted or top-dose-only effect; inactive = no such curve, though single readings can be large or run the other way.

SMILES	JMJD2A Tudor inh	JMJD2E inh	PI5P4K alpha inh	HP1b chromo inh	L3MBTL1 block	BAZ2B inh
CCOc1ccc2c(c1)C(c1cccs1)=NNC(c1cccnc1)=N2	?	15%	0	-19%	16%	71µM*
O=c1cc(-c2ccccc2)[nH]n1-c1ccccc1	?	nt	0	-6%	nt	nt
Cc1ccc(Nc2cc(C)nc3ncnn23)cc1	-13%	nt	-6	28%	-11%	-18%
CCN(CC)S(=O)(=O)c1ccc(NC2c3ccccc3C(=O)N2Cc2ccc3c(c2)OCO3)cc1 (stereo unspecified)	-18%	-3%	7	14%	nt	0%
CC(C)(C)c1ccc2c(c1)C(=O)c1ccccc1C2=O	45µM*	2%	25	?	?	32µM*
CCSCc1nnc(SCC(=O)c2ccc(OC)cc2)n1C	50µM*	-6%	-10	2%	6%	0%
CC(=O)Nc1ccccc1-c1nc2ccccc2n(CC(=O)Nc2cccc(C(F)(F)F)c2)c1=O	-13%	nt	nt	36%	nt	4%
CN(C)c1ccc(N=Nc2ccccc2C(=O)OCC(=O)N(C)c2ccccc2)cc1	13µM*	-2%	-3	?	?	10µM*
O=c1cc(CN2CCN(c3ccccn3)CC2)nc2sccn12	-23%	?	-2	6%	-4%	-21%
CCn1c(-c2cc3ccccc3cc2O)n[nH]c1=S	?	?	-10	11%	nt	-34%
Cc1[nH]c2ccccc2c1CN1CCc2ccccc2C1	40µM*	?	nt	-39%	nt	?
CCOC(=O)C1=C(CN2CCN(c3ccc(OC)cc3)CC2)NC(=O)NC1c1ccc(OC)cc1 (stereo unspecified)	56µM*	nt	nt	-38%	nt	40µM*
CCc1ccc(-c2nc(CN3CCC(C(=O)NCc4ccc(F)cc4)CC3)c(C)o2)cc1	?	-2%	-26	25%	16%	2%
CCOc1cc(CNCc2cc(OC)cc(OC)c2)ccc1OC	1µM*	nt	0	?	-3%	?
O=C(COC(=O)C1CC(O)CN1S(=O)(=O)c1ccc(Cl)cc1)c1ccccc1 (stereo unspecified)	-12%	4%	4	23%	0%	-3%
CCOC(=O)C1CCN(S(=O)(=O)c2c(Cl)ccc3nonc23)CC1	nt	nt	nt	nt	nt	-17%
O=C1/C(=C/c2ccccn2)SC(=S)N1Cc1ccccc1	-18%	1%	-6	1%	1%	-10%
COc1cc(C(=S)N2CCN(C(c3ccccc3)c3ccccc3)CC2)cc(OC)c1O	56µM*	nt	-10	?	-17%	40µM*
Cc1cc(C)c(S(=O)(=O)Nc2ccncc2)cc1C	-3%	nt	5	27%	7%	2%
COc1cc(OC)cc(C(=O)N2CCN(C(=O)c3cccnc3)CC2)c1	5%	nt	0	45%	0%	?
COc1cccc(C(=O)/C=C/c2ccc(N3CCCCC3)c([N+](=O)[O-])c2)c1	40µM*	-8%	12	?	?	10µM*
CC1=NN(c2ccccc2)C(=O)/C1=C/c1cccc(C)c1	-31%	nt	-9	-1%[57 µM]	nt	?
O=C1Nc2ccc(Br)cc2/C1=N\N=C\C1=C(N2CCOCC2)C(=C/c2ccccc2)/CC1	3.2µM*	nt	-25	5µM*	nt	nt
CC(=O)Oc1cc2oc(=O)cc(C)c2cc1OC(C)=O	-34%	?	nt	26%	-3%	50µM*
C=C(C)Cn1c(-c2ccncc2)n[nH]c1=S	50µM*	-9%	2	8%	0%	?
SMILES	JMJD2A Tudor inh	JMJD2E inh	PI5P4K alpha inh	HP1b chromo inh	L3MBTL1 block	BAZ2B inh
O=C(CN1C(=O)NC(CCc2ccccc2)C1=O)N1CCCCCC1 (stereo unspecified)	1%	nt	3	35%	11%	nt
CCN(CC)S(=O)(=O)c1ccc(NC2c3ncccc3C(=O)N2Cc2ccccc2)cc1 (stereo unspecified)	28µM*	?	nt	-5%	-14%	?
COc1cc(/C=N/Nc2ccc(Cl)c(C(=O)O)c2)ccc1OC(=O)c1ccc(F)cc1	?	nt	-5	7%	nt	?
Cc1cc(=O)[nH]c(-n2[nH]c(C)cc2=O)n1	45µM*	-12%	5	48%	-4%	11µM*
CC(C)N(C(=S)Nc1cccnc1)c1ccccc1	0%	17%	-1	35%	nt	1%
CN(C1=C(NC(=O)c2ccc(Cl)cc2)C(=O)c2ccccc2C1=O)c1ccccc1	4.5µM*	3%	-8	-91%	7.9µM*	8.9µM*

Screening data deposited in PubChem by National Center for Advancing Translational Sciences (NCATS).
